The source made the active and inactive calls. How the source made its calls: active means hit-call score of the fitted dose curve at least 0.9, where 1 is the maximum; inactive means score below 0.9.
Assay: APR_HepG2_P-H2AX_72hr: Apredica 72-hour HepG2 Assay for H2AX Phosphorylation (AID 2282916);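 further: phospho-histone H2A.x immunostain intensity per cell marking DNA damage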
Details: imaging, actives raise or lower the signal
Procedure, shortened: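 HepG2 cells treated 72 h at 0.39–200 uM, 0.5% DMSO final, duplicates. Formaldehyde-fixed, Triton-permeabilised, immunostained for phospho-H2A.x with Hoechst; fluorescence imaged at 20x, bidirectional fit versus DMSO.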

outcome, inactive:
CC(N)=O
CC(COCC(C)OC(=O)c1ccccc1)OC(=O)c1ccccc1 (stereo not given)
O=C(NS(=O)(=O)/C=C/c1cccs1)c1ccc(F)cc1Br
O=C(Oc1ccccc1)c1cccc(C(=O)Oc2ccccc2)c1
Cc1occc(=O)c1O
N[C@@H](Cc1c[nH]c2ccccc12)C(=O)O
CSc1ccc(Oc2ccc(S(N)(=O)=O)cc2CN(C)C)cc1C
CC(=O)O[C@]1(C(C)=O)CC[C@H]2[C@@H]3C=C(Cl)C4=CC(=O)[C@@H]5C[C@@H]5[C@]4(C)[C@H]3CC[C@@]21C
CCCCOC(=O)CCCCC(=O)OCCCC
CCCCCCCCCCCCCCCCO
Cn1cnc2c1c(=O)[nH]c(=O)n2C
O=Cc1ccccc1C=O
NC=O
CC(=O)CC(c1ccccc1)c1c(O)c2ccccc2oc1=O (stereo not given)
C#CC(O)C(CC)CCCC (stereo not given)
CCCCCCC(C=O)=Cc1ccccc1
O=C1NC(=O)C(c2ccccc2)(c2ccccc2)N1
O=C(O)c1cccnc1
O=C1CCCCC1
CCCC(=O)O
C/C=C/c1ccc(OC)cc1
CC(=O)OCC(COC(C)=O)OC(C)=O
O=NO
CC(C)c1cccc(C(C)C)c1
CC(C)COC(=O)CCCCC(=O)OCC(C)C

AC50, active:
CC(=O)O 92 µM
O=C(N[C@@H](c1ccccc1)[C@@H]1CCCCN1)c1cccc(C(F)(F)F)c1Cl 6.64 µM
Nc1nc(=S)c2[nH]cnc2[nH]1 30.5 µM
Cc1ccc(-c2cc(C(F)(F)F)nn2-c2ccc(S(N)(=O)=O)cc2)cc1 100 µM
CC(C)NCC(O)c1ccc(O)c(O)c1 (stereo not given) 86.8 µM

Assay: APR_HepG2_MitoMembPot_72hr: Apredica 72-hour HepG2 Assay for Mitochondrial Membrane Potential (AID 2282917)
Details: imaging, actives raise or lower the signal
Procedure, shortened: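 HepG2 cells exposed 72 h to compounds at 0.39–200 uM (0.5% v/v DMSO, duplicates); MitoTracker Red CMXRos 250 nM loaded 30 min before 3.7% formaldehyde fixation, imaged by HCS fluorescence. Bidirectional fit versus DMSO.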

outcome, inactive:
CC(N)=O
CC(COCC(C)OC(=O)c1ccccc1)OC(=O)c1ccccc1 (stereo not given)
O=C(NS(=O)(=O)/C=C/c1cccs1)c1ccc(F)cc1Br
O=C(Oc1ccccc1)c1cccc(C(=O)Oc2ccccc2)c1
Cc1occc(=O)c1O
N[C@@H](Cc1c[nH]c2ccccc12)C(=O)O
CSc1ccc(Oc2ccc(S(N)(=O)=O)cc2CN(C)C)cc1C
CC(=O)O[C@]1(C(C)=O)CC[C@H]2[C@@H]3C=C(Cl)C4=CC(=O)[C@@H]5C[C@@H]5[C@]4(C)[C@H]3CC[C@@]21C
CCCCOC(=O)CCCCC(=O)OCCCC
CCCCCCCCCCCCCCCCO
O=C(N[C@@H](c1ccccc1)[C@@H]1CCCCN1)c1cccc(C(F)(F)F)c1Cl
Cn1cnc2c1c(=O)[nH]c(=O)n2C
O=Cc1ccccc1C=O
NC=O
CC(=O)CC(c1ccccc1)c1c(O)c2ccccc2oc1=O (stereo not given)
C#CC(O)C(CC)CCCC (stereo not given)
Nc1nc(=S)c2[nH]cnc2[nH]1
Cc1ccc(-c2cc(C(F)(F)F)nn2-c2ccc(S(N)(=O)=O)cc2)cc1
CCCCCCC(C=O)=Cc1ccccc1
O=C1NC(=O)C(c2ccccc2)(c2ccccc2)N1
O=C(O)c1cccnc1
O=C1CCCCC1
CCCC(=O)O
C/C=C/c1ccc(OC)cc1
CC(=O)OCC(COC(C)=O)OC(C)=O
O=NO
CC(C)c1cccc(C(C)C)c1
CC(C)NCC(O)c1ccc(O)c(O)c1 (stereo not given)
CC(C)COC(=O)CCCCC(=O)OCC(C)C

AC50, active:
CC(=O)O 100 µM
